The other results are listed elsewhere or left out. A number with no mark means an inactive call. The source made the active and inactive calls.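 The calls were made as follows: active = inhibition averaging 50% or more, tested at 20 µM; inactive = the rest.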
System: diaphorase (Clostridium kluyveri)
Assay: C. kluyveri diaphorase inhibition, resazurin coupling – biochemical, fluorescence intensity, 30 µM NADPH, counter-screen for P. falciparum G6PD inhibitor project, confirmation (AID 504863);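 also: 0% = DMSO with enzyme and 100% = DMSO wells lacking diaphorase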
Details: Diaphorase/resazurin coupled assay, resorufin fluorescence, at 20 µM, active compounds read high

Row | Structure (SMILES) | inhibition
1 | COc1ccc(CC(=O)NCC(=O)N/N=C/c2cc(Br)ccc2OC)cc1 | 70.8% (active)
2 | O=c1[nH]c2ccccc2n2c(-c3ccccc3)nnc12 | 15.9%
3 | OCCN1CCN(C(=S)c2ccc(-c3ccccc3)cc2)CC1 | 2.65%
4 | O=C1C=CC(=O)N1c1ccc(N2CCCCC2)cc1 | -16.6%
5 | Cc1cccc(C(=O)Nc2nnc(S(=O)(=O)N3CCCCCC3)s2)c1 | 36.1%
6 | CCN(CC)c1ccc2oc(=O)c(C)nc2c1 | 62.5% (active)
7 | O=C(NC1=CC(=O)c2ccccc2C1=O)c1ccccc1 | 60.6% (active)
8 | CCN1CCCC1CNC(=O)c1ccc2c(c1)NC(=O)/C(=C\c1ccccc1F)S2 (stereo unspecified) | -9.58%
9 | Cc1ccc(/C=C/C(=O)Nc2ccc([N+](=O)[O-])c(NC(=O)/C=C/c3ccc(C)o3)c2)o1 | -7.03%
10 | O=C(Nc1nc(-c2ccncc2)cs1)C1COc2ccccc2O1 (stereo unspecified) | -24.7%
11 | COc1cccc(C(=O)Nc2nnc(S(=O)(=O)N3CCOCC3)s2)c1 | 54.9% (active)
12 | Cc1ccnc(-n2sc3ccccc3c2=O)n1 | -26.9%
13 | c1ccc(-c2cn3c(n2)CCc2ccc4cccnc4c2-3)cc1 | 45%
14 | COc1ccc(CCn2c(NN=C3CCCC3)nc3c2c(=O)[nH]c(=O)n3C)cc1 | -4.07%
15 | O=C1/C(=C\c2ccc([N+](=O)[O-])cc2)CS(=O)(=O)C/C1=C/c1ccc([N+](=O)[O-])cc1 | -12.8%
16 | O=C(Nc1nnc(S(=O)(=O)N2CCOCC2)s1)c1cccc(Br)c1 | 48.1%

Row | Structure (SMILES) | inhibition
17 | C=CCc1ccccc1OCC(=O)N/N=C/c1ccccc1OCC | 43.5%
18 | COc1ccc(OCc2nnc3n2N=C(c2ccccc2)C(CC(=O)O)S3)cc1 (stereo unspecified) | 1.64%
19 | O=[N+]([O-])c1c(NCCO)cc(Sc2nc3ccccc3s2)c2nonc12 | 0.96%
20 | Cn1c(-c2sccc2OCc2cccc(C(F)(F)F)c2)n[nH]c1=S | 10.1%
21 | CCSc1nnc(NC(=O)c2ccc(C)cc2)s1 | 56.5% (active)
22 | O=C(CN1CCN(c2ccc(O)cc2)CC1)Nc1cc(S(=O)(=O)N2CCOCC2)ccc1Cl | 7.17%
23 | CCOc1ccccc1/C=N/NC(=O)CNC(=O)COc1ccccc1 | 88.1% (active)
24 | COc1cccc(C(=O)Nc2nnc(S(=O)(=O)N3CCCCC3)s2)c1 | 57% (active)
25 | CC(C)(C)NC(=O)COc1ccc(CNc2ccc3[nH]c(=O)[nH]c3c2)cc1 | 12.2%
26 | COc1ccc2c(c1)c(=Cc1ccc(N(C)C)cc1)c1cc(-c3ccccc3)[n+](C)n12 | 15.6%
27 | COc1cccc(C(=O)Nc2nnc(S(=O)(=O)N(C)c3ccccc3)s2)c1 | 56.8% (active)
28 | CCOC(=O)C1=C(c2ccc(OC)cc2)C(=O)c2ccccc2C1=O | 85.7% (active)
29 | COc1c(O)ccc2c1CN1CCc3cc4c(cc3C1C2)OCO4 (stereo unspecified) | 8.58%
30 | O=C(Nc1nnc(S(=O)(=O)N2CCCCCC2)s1)c1cccc(Br)c1 | 41.6%
31 | Cc1ccc(NC(=O)Cn2sc3ccccc3c2=O)cc1 | 11.3%
